The source made the active and inactive calls. Rule for the calls: active = hit-call score of the fitted dose curve at least 0.9, where 1 is the maximum; inactive = score below 0.9.
Target: Hepatocyte nuclear factor 6 (Homo sapiens) (UniProt Q9UBC0)
Assay: ATG_HNF6_CIS: Attagene CIS-FACTORIAL HepG2 Assay for human Hepatocyte Nuclear Factor 6 (HNF6) (AID 2282952)
Settings: HepG2 Attagene cis-factorial HNF6 reporter transcription; actives raise or lower the signal
Procedure, shortened: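 Activity values derive from bidirectional fitting against DMSO of reporter mRNA levels, measured by capillary electrophoresis of labelled RT-PCR products from HepG2 cells exposed 24 h.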

Sequence of Hepatocyte nuclear factor 6 (Homo sapiens) (Q9UBC0 whole entry, looked up): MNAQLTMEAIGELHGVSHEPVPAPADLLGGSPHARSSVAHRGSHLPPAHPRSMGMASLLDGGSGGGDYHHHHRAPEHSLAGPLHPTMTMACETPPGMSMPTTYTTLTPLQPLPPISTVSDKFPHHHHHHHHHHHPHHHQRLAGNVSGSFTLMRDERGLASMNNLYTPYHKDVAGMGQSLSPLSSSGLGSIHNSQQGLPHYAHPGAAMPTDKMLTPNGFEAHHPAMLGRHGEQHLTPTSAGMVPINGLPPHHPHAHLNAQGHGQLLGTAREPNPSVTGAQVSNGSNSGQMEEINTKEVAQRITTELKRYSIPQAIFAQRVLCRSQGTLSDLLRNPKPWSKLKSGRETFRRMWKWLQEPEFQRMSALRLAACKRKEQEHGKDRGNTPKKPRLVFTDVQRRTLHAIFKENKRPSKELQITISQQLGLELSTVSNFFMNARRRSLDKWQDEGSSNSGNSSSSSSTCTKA

Compound | outcome
CCOP(=O)(SC(C)CC)N1CCSC1=O (stereo not drawn) | inactive
CCCCOC(=O)[C@@H](C)Oc1ccc(Oc2ccc(C#N)cc2F)cc1 | inactive
CC(=NC#N)N(C)Cc1ccc(Cl)nc1 | inactive
CCc1cccc(C)c1N(C(=O)CCl)C(C)COC (stereo not drawn) | inactive
COc1cc(OC)nc(Sc2cccc(Cl)c2C(=O)O)n1 | inactive
CON=C(C(=O)OC)c1ccccc1CON=C(C)c1cccc(C(F)(F)F)c1 | inactive
CC1=NNC(=O)N(/N=C/c2cccnc2)C1 | inactive
S=C1NCCN1 | inactive
CC(C)=CC1C(C(=O)OCN2C(=O)C3=C(CCCC3)C2=O)C1(C)C (stereo not drawn) | inactive
CC(C1CC1)C(O)(Cn1cncn1)c1ccc(Cl)cc1 (stereo not drawn) | inactive
C#CC(C)(C)NC(=O)c1cc(Cl)cc(Cl)c1 | inactive
CCC(=O)Nc1ccc(Cl)c(Cl)c1 | inactive
O=C(O)c1cc(Oc2ccc(C(F)(F)F)cc2Cl)ccc1[N+](=O)[O-] | inactive
CCOP(=S)(OCC)SCCSCC | inactive
CCc1cnc(C2=NC(C)(C(C)C)C(=O)N2)c(C(=O)O)c1 (stereo not drawn) | inactive
CCOP(=S)(Oc1cnc(C(C)(C)C)nc1)OC(C)C (stereo not drawn) | inactive
CCOP(=S)(OCC)OC(Cl)C(Cl)(Cl)Cl (stereo not drawn) | inactive
CN(C)C(=O)Nc1cccc(C(F)(F)F)c1 | inactive

Compound | outcome
CNC(=O)ON=C(C)SC | inactive
CCCOc1nn(C(=O)NS(=O)(=O)c2ccccc2C(=O)OC)c(=O)n1C | inactive
CCOC(=O)COc1cc(-c2nn(C)c(OC(F)F)c2Cl)c(F)cc1Cl | inactive
CCOP(=S)(OCC)Oc1ccc([N+](=O)[O-])cc1 | inactive
CC[C@H](C)[C@H]1O[C@]2(C=C[C@@H]1C)C[C@@H]1C[C@@H](C/C=C(\C)[C@@H](O[C@H]3C[C@H](OC)[C@@H](O[C@H]4C[C@H](OC)[C@@H](NC)[C@H](C)O4)[C@H](C)O3)[C@@H](C)/C=C/C=C3\CO[C@@H]4[C@H](O)C(C)=C[C@@H](C(=O)O1)[C@]34O)O2 | inactive
CN(C)[C@@H]1C(=O)C(C(N)=O)=C(O)[C@@]2(O)C(=O)C3=C(O)c4c(O)cccc4[C@@](C)(O)[C@H]3[C@H](O)[C@@H]12 | inactive
CCNc1nc(Cl)nc(NC(C)(C)C#N)n1 | inactive
CC(C)[C@H](C(=O)O[C@H](C#N)c1cccc(Oc2ccccc2)c1)c1ccc(Cl)cc1 | inactive
CCOP(=S)(OCC)Oc1ccc2c(C)c(Cl)c(=O)oc2c1 | inactive
CSc1nc(NC(C)C)nc(NC(C)C)n1 | inactive
COP(=O)(OC)SCn1c(=O)oc2cc(Cl)cnc21 | inactive
CN(C)NC(=O)CCC(=O)O | inactive
Cc1nn(-c2cc(NS(C)(=O)=O)c(Cl)cc2Cl)c(=O)n1C(F)F | inactive
CCCCN(CC)c1c([N+](=O)[O-])cc(C(F)(F)F)cc1[N+](=O)[O-] | inactive
CCC(=NOC/C=C/Cl)C1=C(O)CC(C2CCOCC2)CC1=O (stereo not drawn) | inactive
C[N+]1(C)CCCCC1 | inactive
CNC(=O)ON=C(SC)C(=O)N(C)C | inactive
COP(=O)(NC(C)=O)SC (stereo not drawn) | inactive

Target: Heat shock factor protein 1 (Homo sapiens) (UniProt Q00613)
Assay: ATG_HSE_CIS: Attagene CIS-FACTORIAL HepG2 Assay for human Heat Shock Transcription Factor 1 (HSE) (AID 2282953)
Settings: HepG2 HSE cis-reporter, Attagene RNA transcription; actives raise or lower the signal
Procedure, shortened: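 Endogenous transcription factor activity in transiently transfected HepG2, read as reporter mRNA by RT-PCR with fluorescent capillary electrophoresis after 24 h. Gain or loss of signal fitted versus DMSO baseline.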

Sequence of Heat shock factor protein 1 (Homo sapiens) (Q00613 whole entry, looked up): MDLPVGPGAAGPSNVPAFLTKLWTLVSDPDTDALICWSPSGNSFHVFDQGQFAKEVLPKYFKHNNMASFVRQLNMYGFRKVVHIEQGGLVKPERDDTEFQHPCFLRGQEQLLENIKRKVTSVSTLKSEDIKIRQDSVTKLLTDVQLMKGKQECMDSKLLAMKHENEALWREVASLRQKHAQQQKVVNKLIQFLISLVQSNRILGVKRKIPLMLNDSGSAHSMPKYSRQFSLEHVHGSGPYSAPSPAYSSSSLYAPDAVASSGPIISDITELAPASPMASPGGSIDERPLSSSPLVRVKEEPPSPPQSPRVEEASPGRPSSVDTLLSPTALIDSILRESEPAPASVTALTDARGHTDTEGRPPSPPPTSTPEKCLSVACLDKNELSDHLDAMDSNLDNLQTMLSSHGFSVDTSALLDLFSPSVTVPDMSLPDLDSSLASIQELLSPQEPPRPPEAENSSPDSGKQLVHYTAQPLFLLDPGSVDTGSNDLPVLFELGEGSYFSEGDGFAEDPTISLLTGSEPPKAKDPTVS

Compound | outcome | AC50
CCOP(=O)(SC(C)CC)N1CCSC1=O (stereo not drawn) | inactive | 
CCCCOC(=O)[C@@H](C)Oc1ccc(Oc2ccc(C#N)cc2F)cc1 | inactive | 
CC(=NC#N)N(C)Cc1ccc(Cl)nc1 | inactive | 
CCc1cccc(C)c1N(C(=O)CCl)C(C)COC (stereo not drawn) | inactive | 
COc1cc(OC)nc(Sc2cccc(Cl)c2C(=O)O)n1 | inactive | 
CON=C(C(=O)OC)c1ccccc1CON=C(C)c1cccc(C(F)(F)F)c1 |  | 24.1 µM (active)
CC1=NNC(=O)N(/N=C/c2cccnc2)C1 | inactive | 
S=C1NCCN1 | inactive | 
CC(C)=CC1C(C(=O)OCN2C(=O)C3=C(CCCC3)C2=O)C1(C)C (stereo not drawn) |  | 93.9 µM (active)
CC(C1CC1)C(O)(Cn1cncn1)c1ccc(Cl)cc1 (stereo not drawn) | inactive | 
C#CC(C)(C)NC(=O)c1cc(Cl)cc(Cl)c1 | inactive | 
CCC(=O)Nc1ccc(Cl)c(Cl)c1 | inactive | 
O=C(O)c1cc(Oc2ccc(C(F)(F)F)cc2Cl)ccc1[N+](=O)[O-] | inactive | 
CCOP(=S)(OCC)SCCSCC | inactive | 
CCc1cnc(C2=NC(C)(C(C)C)C(=O)N2)c(C(=O)O)c1 (stereo not drawn) | inactive | 
CCOP(=S)(OCC)OC(Cl)C(Cl)(Cl)Cl (stereo not drawn) | inactive | 

Compound | outcome | AC50
CN(C)C(=O)Nc1cccc(C(F)(F)F)c1 | inactive | 
CNC(=O)ON=C(C)SC | inactive | 
CCCOc1nn(C(=O)NS(=O)(=O)c2ccccc2C(=O)OC)c(=O)n1C | inactive | 
CCOP(=S)(OCC)Oc1ccc([N+](=O)[O-])cc1 | inactive | 
CN(C)[C@@H]1C(=O)C(C(N)=O)=C(O)[C@@]2(O)C(=O)C3=C(O)c4c(O)cccc4[C@@](C)(O)[C@H]3[C@H](O)[C@@H]12 | inactive | 
CC(C)[C@H](C(=O)O[C@H](C#N)c1cccc(Oc2ccccc2)c1)c1ccc(Cl)cc1 | inactive | 
CCOP(=S)(OCC)Oc1ccc2c(C)c(Cl)c(=O)oc2c1 | inactive | 
CSc1nc(NC(C)C)nc(NC(C)C)n1 | inactive | 
COP(=O)(OC)SCn1c(=O)oc2cc(Cl)cnc21 | inactive | 
CN(C)NC(=O)CCC(=O)O | inactive | 
Cc1nn(-c2cc(NS(C)(=O)=O)c(Cl)cc2Cl)c(=O)n1C(F)F | inactive | 
CCCCN(CC)c1c([N+](=O)[O-])cc(C(F)(F)F)cc1[N+](=O)[O-] | inactive | 
CCC(=NOC/C=C/Cl)C1=C(O)CC(C2CCOCC2)CC1=O (stereo not drawn) | inactive | 
C[N+]1(C)CCCCC1 | inactive | 
CNC(=O)ON=C(SC)C(=O)N(C)C | inactive | 
COP(=O)(NC(C)=O)SC (stereo not drawn) | inactive | 
